The whole screen tested about 300,000 compounds, of which about 37,000 (12%) were called active. The entries come from a sample that favours actives as a whole. Values without a mark were called inactive. Cut-off read from the data, not from the text of the source: active = max response mostly above about 13% (no sharp cut-off); inactive = mostly below about 14%.
Experiment: Cycloheximide Counterscreen for Small Molecule Inhibitors of Shiga Toxin; note: read at 38.3 µM for the half of the compounds with a filed dose; 0% is about no effect
Conditions: cell reporter, cycloheximide protein synthesis inhibition counterscreen; active compounds read high

Compound	max response
Cc1ccc(CSc2nc(-c3ccccc3)c(C#N)c(=O)[nH]2)cc1	-11.1%
CC(=O)c1cc(C#N)c(SCC(=O)Nc2nccs2)nc1C	24.6% (active)
C=CCNC(=O)c1cc(-c2ccccc2O)on1	59.8% (active)
COCC1CCN(C(=O)c2ccc3oc(Cc4ccccc4)nc3c2)C1 (centres undefined)	39.1% (active)
Cc1cc(C)c(C#N)c(Nc2cccc(Br)c2)n1	0.576%
COCCN1C(=O)C(=O)/C(=C(/O)c2ccc(S(=O)(=O)N3CCOCC3)cc2)C1c1ccc(O)c(OC)c1 (centres undefined)	-5.59%
Cc1cc(S(=O)(=O)N2CCOCC2)ccc1OCC(=O)Nc1cccc(C(F)(F)F)c1	-3.96%
Cc1nnc(C)n1/N=C/c1ccc(C(C)C)cc1	4.86%
O=C(Nc1ccccc1[N+](=O)[O-])C1C(c2ccccc2)=C1c1ccccc1	-1.97%
O=C(NC(=S)Nc1cccc2c(O)cccc12)c1cccc(Br)c1	-1.87%
COc1ccc(-n2ncc3c(SCC(=O)NNC(C)=O)ncnc32)cc1	26.3% (active)
O=C(CSc1nc2ccccc2[nH]1)N/N=C/C=C\c1ccccc1[N+](=O)[O-]	13.8% (active)
CCOc1ccc(NC(=O)[C@H](C)NC(=O)C2CC(=O)N(c3ccc(OC)cc3)C2)cc1 (some centres undefined)	4.95%
COc1cccc(NC(=O)CCc2nnc3ccc(N4CCC(C)CC4)nn23)c1	-5.83%
CC(C)CC(=O)Nc1nnc(S(=O)(=O)N(C)c2ccc(Cl)cc2)s1	-2.39%
CN(CC(=O)Nc1ccc(N2CCOCC2)cc1)CC(=O)Nc1ccccc1[N+](=O)[O-]	-1.06%
COc1cccc(-c2nnc(NC(=O)c3ccc(S(=O)(=O)N(CC(C)C)CC(C)C)cc3)o2)c1	-5.08%
COc1ccccc1C(=O)Nc1ccc(OCc2nnc3c4ccccc4c(C)nn23)cc1	1.98%
Cc1cccc(N(CC(=O)N2CCOCC2)S(C)(=O)=O)c1	-1.89%
COc1ccc(-c2nonc2NC(=O)c2oc3ccc(F)cc3c2C)cc1OC	4.29%

Compound	max response
NS(=O)(=O)c1cccc(NC(=O)CC23CC4CC(CC(Br)(C4)C2)C3)c1	-0.826%
CC1=C(/C=C/C(C)=C/C=C/C(C)=C/C=C/C=C(C)/C=C/C=C(C)/C=C/C(=O)[C@]2(C)C[C@@H](O)CC2(C)C)C(C)(C)C[C@H](O)C1	9.8%
Cc1nc2c(C(=O)NCc3cccs3)cnn2c(C)c1Cc1ccc(F)cc1	0.665%
CCOC(=O)c1ccc(COC(=O)c2cc(=O)[nH]c3ccccc23)o1	-2.02%
Cc1nc2cc(NC(=O)NC3CC3)ccc2n1C	20.8% (active)
COC(=O)CSc1ncnc2c1cnn2-c1ccc(C)cc1C	-8.2%
O=C(CNC(=O)c1cccnc1)N/N=C/c1cc(Br)c(O)c(Br)c1	-1.81%
Cc1cccc(N(Cc2ccccc2)C(=O)c2ccccc2F)c1	13.7%
O=C(NC1CCCC1)C1CCN(C(=O)Nc2cccc(Cl)c2)CC1	-1.38%
Cc1c(C(=O)N2CCCc3ccccc32)sc2nc(-c3ccccc3)cn12	7.76% (active)
O=c1[nH]c(/C=C\c2cccc(C(F)(F)F)c2)nc(O)c1[N+](=O)[O-]	-0.44%
O=C(NCCCn1ccnc1)/C(=C\c1ccccc1F)NC(=O)c1ccccc1	-1.78%
O=C1/C(=C/c2cccs2)CCc2ccccc21	62.8% (active)
CCn1c(O)c(N=NC(=O)c2cccc(S(=O)(=O)N3CCCCC3)c2)c2ccccc21	-2.88%
O=C(NCc1cccnc1)c1cccc(-c2cc3ccccc3oc2=O)c1	12.9%
CC1(C)Cc2cccc(OCC(=O)NCc3ccccc3)c2O1	-11.4%
Cc1ccc(CN(CC(=O)NC2CCCCC2)C(=O)c2csnn2)cc1	-2.39%
Cc1cc(CN(C)C(=O)c2cc(COc3ccc(C)c(C)c3)on2)n[nH]1	46% (active)
CC1CN(C(=O)CCC(=O)NCCCN2CCC(Cc3ccccc3)CC2)c2cc(Cl)ccc2O1 (centres undefined)	-3.45%
COc1cccc(/C=N/Nc2ncc(C(F)(F)F)cc2Cl)c1O	12.5%

Compound	max response
CC(C)NC(=O)COCc1cc(-c2ccc3c(c2)OCO3)on1	34.6% (active)
COc1ccccc1N1CCN(C(=O)c2ccc(NC3=NC4CS(=O)(=O)CC4S3)cc2)CC1 (centres undefined)	6.59%
O=C(CN(C(=O)c1csnn1)c1cccc(Cl)c1)NC1CCCC1	4.33%
Cc1nnc(NC(=O)/C=C/c2ccco2)s1	25.7% (active)
O=C(Nc1ccccc1)c1ccco1	18.8% (active)
CCCC(=O)Nc1nc2ccc(NC(=O)c3cccnc3)cc2s1	9.53%
CN(C)c1ccc(-n2cccc2/C=C2/SC(=Nc3ccc(F)cc3)NC2=O)cc1	1.13%
CC(C)c1ccc(/C=C2\NC(=O)NC2=O)cc1	18.8% (active)
O=C(O)c1cccc2c1C(=O)N(C1CCCC1)C2	-2.23%
C/C(CCc1ccccc1)=N\NC(=O)c1ccc(CN2CCOCC2)cc1	6.88%
CC1CCCCC1NC(=O)CCS(=O)(=O)c1ccc2c(c1)NC(=O)CO2 (centres undefined)	-2.74%
Cc1ccc2c(=O)oc(N(C)C)nc2c1	-3.11%
COC(=O)c1sccc1NC(=O)CCC1CCCC1	11%
CC(=O)c1sc2nc(SCC(=O)N3CCCCC3)[nH]c(=O)c2c1C	-3.21%
CCc1ccc(NC(=O)C(C)OC(=O)/C=C/c2cccc([N+](=O)[O-])c2)cc1 (centres undefined)	59.2% (active)
CN(C(=O)COc1ncnc2c1cnn2-c1ccccc1)C1CCCCC1	2.25%
COc1ccc(N2C(=O)CN=C2Nc2cccc(C)c2C)cc1OC	1.91%
COc1ccc(N/C=C(\C2OC(=O)c3ccccc32)[N+](=O)[O-])cc1 (centres undefined)	7.23%
CCn1c(/C=C/c2ccc([N+](=O)[O-])o2)nc2ccccc2c1=O	-4.66%
